High-throughput results: PubChem, National Center for Advancing Translational Sciences (NCATS)
Most compounds without a hit are left out; they make up all but 2.4% or so of the library.
D2 ag-1: agonists of human D2 dopamine receptor; P14416; HEK293 T-REx D2 cells, calcium flux agonist mode; activation, % at 2 µM; 340,000 compounds, 0.53% hits;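 active means activation over 3 SD above normal in the single-dose calcium agonist read, cut at about 30% in these data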
Target sequence (P14416 whole entry, looked up): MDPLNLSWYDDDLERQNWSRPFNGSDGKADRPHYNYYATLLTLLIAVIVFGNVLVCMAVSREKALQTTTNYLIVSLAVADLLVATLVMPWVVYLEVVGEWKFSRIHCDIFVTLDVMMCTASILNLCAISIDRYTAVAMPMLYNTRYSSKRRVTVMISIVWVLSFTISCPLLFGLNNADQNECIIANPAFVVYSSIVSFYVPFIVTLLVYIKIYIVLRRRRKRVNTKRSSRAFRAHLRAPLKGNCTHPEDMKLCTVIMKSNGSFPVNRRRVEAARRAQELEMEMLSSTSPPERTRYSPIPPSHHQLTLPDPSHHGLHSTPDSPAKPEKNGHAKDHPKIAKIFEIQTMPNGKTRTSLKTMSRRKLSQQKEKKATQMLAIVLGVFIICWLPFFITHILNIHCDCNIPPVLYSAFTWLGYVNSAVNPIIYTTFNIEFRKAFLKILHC
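HEK293 Trex D2 cells, tetracycline-induced, o/n 30 C 5% CO2; no-wash Ca dye, RT 30–90 min; 10-cycle baseline, 23 nl cpd added, kinetic Ca read 180 s; agonist hits = positive Ca response.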
D2 PAM-1: D2 dopamine receptor (human) potentiation. potentiation, % at 10 µM. AID 485347. HEK293 T-REx D2, calcium flux, EC20 dopamine potentiation. 340,000 compounds, 0.34% hits. P14416;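 active means potentiation over 3 SD above the plate norm, cut at about 30% in these data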
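Cells plated with tetracycline inducer and held overnight at 30 C; calcium dye loaded 30–90 min at room temperature; baseline taken, compound added and read 180 s; EC20 dopamine then added and read 180 s.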
D2 antag: antagonists of human D2 dopamine receptor. P14416. 340,000 compounds, 2% hits. HEK293 TREx D2 cells, calcium flux, dopamine EC80. inhibition, % at 10 µM; in the data active means inhibition above about 30%; inactive means below that, where a call was filed
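Measurement of antagonist activity uses fluorescent calcium dye in inducible HEK293 T-REx D2 cells: 10 s baseline, compound addition with 180 s read, EC80 dopamine addition with a further 180 s read.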
D2 ag-2: human D2 receptor agonism in beta-arrestin assay; DiscoveRx PathHunter D2 beta-arrestin, luminescence, 90 min; 100% = 57 uM dopamine signal; 360,000 compounds, 0.084% hits; activation, % (concentration not given with the values); P14416; in the data active means activation above about 40%; inconclusive means between about 15% and that limit
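Agonist mode: compounds alone added to overnight-plated D2 PathHunter cells for 90 min at 37 C, with 57 uM final dopamine (EC100) defining full response. Beta-arrestin recruitment detected by chemiluminescent reagent, read after 1 h at ambient temperature.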
D2 PAM-2: human D2 receptor positive allosteric modulation | potentiation, % (concentration not given with the values) | DiscoveRx D2 beta-arrestin cells, luminescence, 90 min; 100% = 57 uM dopamine signal | 360,000 compounds, 0.23% hits; in the data active means potentiation above about 50%; inconclusive means mostly about 30% to 49%
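D2 cells co-treated with compound plus 50 nM dopamine (EC20) for 90 min at 37 deg C to detect potentiation. Beta-arrestin recruitment was read as enzyme-fragment luminescence after 1 h at ambient temperature. Full response was set by 57 uM dopamine.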
D3 ag: confirmation of human D3 dopamine receptor agonists, beta-arrestin; 2,300 compounds, 4% hits; shares compounds with D2 ag-1; Potency, µM (highest dose often 76.9 µM), usual class: activators; AID 720506; DiscoveRx D3 beta-arrestin cells, luminescence, 90 min; further: nearly all actives have a fitted effect of over 70% in size
D2 ag-3: activates human D2 dopamine receptor in D3 counterscreen. Potency, µM (titrated, usually from 76.9 µM), actives largely listed as activators. AID 720507. shares compounds with D2 ag-1. DiscoveRx PathHunter D2 beta-arrestin, luminescence, 90 min; response scale: percent relative to full dopamine signal. 2,300 compounds, 5.9% hits; further: nearly all actives have a fitted effect of over 70% in size
Hits are given with their value; - = inactive; ? = inconclusive; . = no result shown. Unless noted, the call rests on the fitted dose curve; in most records, active means well fitted activation curve with a large enough effect; inconclusive means small, poorly fitted or top-dose-only effect; inactive means flat fitted curve, though single readings scatter.

SMILES	D2 ag-1	D2 PAM-1	D2 antag	D2 ag-2	D2 PAM-2	D3 ag	D2 ag-3
COc1cccc(-c2c(C(=O)N/N=C/c3cccs3)nnn2-c2nonc2N)c1	-	-	-	-	-	-	-
Cc1ccc(NC(=O)CNC(=O)c2ccc3c(c2)OCO3)nc1	-	-	-	-	-	-	-
O=C(c1ccc(N2CCCC2=O)cc1)N1CCN(c2ccccc2F)CC1	55	-	-	-	-	?	-
CCOc1ccc(Nc2ncnc3c2nc2n3CCCCC2)cc1	-	-	.	.	.	.	.
CCOc1ccc(CCNC(=O)Cn2ccc3cc(S(=O)(=O)N4CCCCCC4)ccc32)cc1	-	-	.	.	.	.	.
CCCCNc1nc(CC(C)=O)ns1	50.2	-	30.2	-	-	-	-
COc1cc(OC)cc(C(=O)NC(=S)Nc2nc(-c3cc4ccccc4o3)cs2)c1	-	-	-	-	-	.	.
O=C1C2CCCCN2C(=O)N1CCCCN1CCN(c2cccc(C(F)(F)F)c2)CC1 (centres undefined)	.	.	.	-	-	.	.
COC(=O)c1cc(CN2CCN(c3ccccc3)CC2)ccc1O	-	-	-	-	-	-	-
COc1ccc(OC)c(CNC(=O)C2CCN(S(=O)(=O)c3ccc4[nH]c(=O)oc4c3)CC2)c1	-	-	.	.	.	.	.
COc1ccc(CNCCNC(=O)c2cccs2)cc1OC	60	-	39	-	-	-	-
Cc1cc(C)c(NC(=O)c2cc(S(=O)(=O)N3CCC4(CC3)OCCO4)ccc2F)c(C)c1	-	-	.	.	.	.	.
O=S(=O)(Cc1ccccc1)N1CCC(N2CCN(c3ccccc3)CC2)CC1	83	-	89	?	-	?	?
O=C(C1CCC(C(=O)N2CCc3ccccc32)CC1)N1CCc2ccccc21 (centres undefined)	-	-	-	-	-	.	.
CN(C)c1ccc(CNC(=O)c2cccn2-c2nnc(N3CCCCC3)s2)cc1	-	-	.	.	.	.	.
Cc1ccc(CN2CCN(C(=O)c3ccco3)CC2)cc1	66	-	82	70	56	?	4.5µM
Cc1cc(C)nc(NS(=O)(=O)c2ccc(NC(=O)c3nc(SC(C)C)ncc3Cl)cc2)n1	-	-	.	.	.	.	.
CCCOc1ccc(Oc2nc(NCC(C)C)nc(N(C)C)n2)nn1	.	-	.	.	.	.	.
CCn1ccc2cc(S(=O)(=O)N3CCCN(C(=O)NCCOC)CC3)ccc21	-	-	.	.	.	.	.
O=C(NCCN1CCN(c2ccccc2F)CC1)c1ccc2nc3ccccc3c(=O)n2c1	67.4	-	56.7	-	-	-	?
O=C(N1CCN(c2ccccc2)CC1)C12CC3CC(CC(C3)C1)C2	80	-	72	-	-	-	-
CCOc1ccc(-c2cc(NC(=O)c3ccccc3)c(C(=O)OC)s2)cc1	-	-	.	.	.	.	.
CCn1c2ccc(C)cc2c2n[nH]c(=S)nc21	-	-	-	-	-	-	-
COc1ccc(-c2nc(CN3CCN(C(=O)c4ccco4)CC3)c(C)o2)cc1OC	-	-	-	-	-	.	.
COc1ccccc1CNC(=O)c1cc2cc(C)ccc2n1C	-	-	.	.	.	.	.
SMILES	D2 ag-1	D2 PAM-1	D2 antag	D2 ag-2	D2 PAM-2	D3 ag	D2 ag-3
OC(COc1ccc2c(c1)OCO2)CN1CCN(c2ccccc2)CC1 (centres undefined)	71	-	82	?	-	?	?
CC(OC(=O)c1ccc(-n2cnnn2)cc1)C(=O)Nc1ccccc1F (centres undefined)	.	.	.	-	-	.	.
COc1cccc(CN2CCN(C(=O)c3ccco3)CC2)c1	84	-	82	70	?	-	8.9µM
CCc1ccc(C2CC(=O)Oc3c2c(=O)n(C)c2ccccc32)cc1 (centres undefined)	.	-	.	.	.	.	.
COc1ccc(C(=O)CSc2nc3cccnc3n2C)cc1	-	-	-	-	-	.	.
CC(C)CCn1nnnc1CN1CCN(c2ccccc2)CC1	52	-	50	-	-	-	-
Cc1ccc(C(CC(=O)Nc2ccc(C)cc2C)N2Cc3ccccc3C2=O)cc1 (centres undefined)	-	-	.	.	.	.	.
COc1cc(/C=C(/C#N)c2nc3ccccc3[nH]2)ccc1OCC(=O)Nc1ccccc1C	-	-	-	-	-	.	.
COc1ccc(C(=O)Nc2cccc(OC(=O)c3ccco3)c2)cc1	-	-	-	-	-	.	.
CN(C)CCNc1ncnc2oc(-c3ccccc3)c(-c3ccccc3)c12	-	-	-	-	-	.	.
CSc1ccccc1NC(=O)C1(C)CCN1C(=O)Cc1ccc(-c2ccccc2)cc1 (centres undefined)	.	.	.	-	-	.	.
CCC1(CC)NC(=O)N(CC(=O)OCC(=O)Nc2ccc(OC(F)(F)F)cc2)C1=O	-	-	61	-	-	-	-
C#CCNC(=O)C1=C[C@@H](c2ccc(C#C)cc2)[C@H](CCCO)[C@@H](OCC)O1	-	-	32	-	-	-	-
Cc1cccc(C)c1N1CCN(CCn2c(=S)[nH]c3ccccc3c2=O)CC1	-	-	71	-	-	-	-
CCOC(=O)c1ccc(-c2c(-c3cc(OC)c(OC)c(OC)c3)noc2C)cc1F	-	-	-	-	-	.	.
Cc1ccc(NC(=O)C(C)OC(=O)Cn2cnc3ccccc3c2=O)cc1 (centres undefined)	-	-	-	-	-	.	.
CC(=O)Nc1ccc(OCC(O)CN2CCN(c3ccc(Cl)cc3)CC2)cc1 (centres undefined)	-	-	40	-	-	-	-
CCCN(C(=O)Cn1ncc2c1-c1ccccc1OC2)c1cccc(C)c1	-	-	.	.	.	.	.
CC(OC(=O)Cn1cnc2ccccc2c1=O)C(=O)NCc1ccccc1 (centres undefined)	49	-	-	-	-	-	-
COc1ccccc1CCNC(=O)CCCn1c(=O)c2cccn2c2cccnc21	-	.	.	.	.	.	.
Cc1ccc2occ(CN3CCN(c4ccccc4)CC3)c(=O)c2c1	-	.	67	-	-	-	-
O=S(=O)(CCN1CCN(c2ccccn2)CC1)c1ccc(Cl)cc1Cl	50.3	-	-	-	-	-	-
CSc1cccc(NC(=O)C2CCN(S(=O)(=O)c3cnc[nH]3)CC2)c1	-	-	-	-	-	.	.
